RAD52 inh: RAD52 DNA annealing inhibitors, primary screen, biochemical, FRET, single point, set 2. AID 651710, 2012. recombinant RAD52 DNA annealing, FRET fluorescence. 0.46% of 360,000 active. DNA repair protein RAD52 homolog (Homo sapiens), P43351. inhibition, % at 18.7 µM;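 active means every replicate showing at least 50% inhibition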
Target sequence (P43351 whole entry, looked up): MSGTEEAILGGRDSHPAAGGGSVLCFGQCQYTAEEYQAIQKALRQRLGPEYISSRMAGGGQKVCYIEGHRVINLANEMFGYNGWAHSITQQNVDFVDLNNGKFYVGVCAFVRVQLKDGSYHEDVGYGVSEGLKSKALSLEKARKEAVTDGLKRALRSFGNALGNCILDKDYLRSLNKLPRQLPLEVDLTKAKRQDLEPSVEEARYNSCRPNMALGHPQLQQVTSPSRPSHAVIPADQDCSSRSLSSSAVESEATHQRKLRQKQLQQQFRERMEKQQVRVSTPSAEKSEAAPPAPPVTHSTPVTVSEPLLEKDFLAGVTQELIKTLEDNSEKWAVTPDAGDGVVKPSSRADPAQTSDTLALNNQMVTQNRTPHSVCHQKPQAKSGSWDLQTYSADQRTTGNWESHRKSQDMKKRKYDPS
AF4-AF9 inh: inhibitors of AF4 peptide binding to AF9, primary screen, biochemical, AlphaScreen, biotin-AF4 peptide, FLAG-AF9, single point | Protein AF-9 (Homo sapiens), P42568 | inhibition, % at 10 µM | 0.47% of 350,000 active | AID 651704, 2012;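 active means every replicate reaching a set inhibition limit, whatever the replicate mean, cut at about 25% in these data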;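 further: 0% = plate neutral control median and 100% = total signal loss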
RAD54 branch: inhibitors of human RAD54 branch migration, primary screen, biochemical, fluorescence, single point | DNA repair and recombination protein RAD54-like (Homo sapiens), Q92698 | 0.14% of 360,000 active | inhibition, % at 10.4 µM | RAD54 Holliday junction branch migration, FAM/BHQ fluorescence;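 active means mean normalized replicate activity at least 40 and at least half of replicates scoring 40 or more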;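 further: 0% = median of neutral control wells and 100% = median of positive control wells; inhibitors cause a drop in the FAM fluorescence signal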
Casp6 inh: human caspase-6 inhibitors, primary screen, biochemical, VEID-R110 fluorescence, single point, set 2; P55212; purified caspase-6, Z-VEID-R110 cleavage fluorescence; inhibition, % at 12.5 µM; 0.53% of 350,000 active; AID 686996, 2013;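 active means mean inhibition across replicates at least about 35%, with every replicate also reaching that limit, limit read from the data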;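 further: 0% = median of neutral control wells and 100% = no fluorescence left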
Glyco luc inh: increase of ERlucT glycosylation luciferase signal, primary screen, N-linked glycosylation inhibitor project, D54 ERlucT cells, luminescence, set 2 | 0.23% of 360,000 active | reporter increase, % at 12.5 µM | D54 ERlucT glycosylation luciferase reporter, 24 h; percent of 100 nM tunicamycin response;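 active means mean luciferase reporter signal, scaled so untreated is 0 and the glycosylation-blocking control 100, at or above a set limit in every replicate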;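 further: luciferase carries N-glycosylation sites so blocking glycosylation raises the light; 0% = median of neutral control wells and 100% = median of 100 nM tunicamycin wells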
CASP1 counter: human caspase-1 inhibitors, dose response, selectivity assay for caspase-6 inhibitor project, biochemical, Z-YVAD-R110 fluorescence, cherry-pick, set 2; activity change, negative = inhibition, % at 35 µM; purified caspase-1, Z-YVAD-R110 cleavage fluorescence; 100 tested, under 10 active; shares compounds with Casp6 inh;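 active means compounds lowering fluorescence whose fitted half-maximal concentration is no more than twice their top tested dose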
Numbers without * were called inactive; x = not tested or not shown. The list is not random: actives were taken first. Their share in the collection is about 1.2%.

SMILES	RAD52 inh	AF4-AF9 inh	RAD54 branch	Casp6 inh	Glyco luc inh	CASP1 counter
COc1cc(NC(C)CCCNC(C)C)c2ncccc2c1OC (centres undefined)	-37.4	3.2	-13.4	37.5*	5.2	0.7
O=C(O)C1CCCCC1C(=O)Nc1cccc(Br)c1 (centres undefined)	5.7	-11.0	-0.4	75.1*	2.8	-2.0
Cn1c(=O)c2c(-c3ccccc3)n(-c3ccc(N)cc3)cc2n(C)c1=O	-32.8	6.7	-7.6	83.1*	6.2	-0.5
Cn1c(=O)n(C)c2cc(NC(=O)c3ccccc3)ccc21	-2.4	-0.6	-1.7	-2.8	10.1	x
COc1ccc2c(c1)OC[C@H]1[C@H]2N2C(=O)c3ccc(F)cc3NC(=O)[C@@]2(C)[C@H]1c1ccccc1	-8.4	x	-1.6	-1.1	19.7	x
CC(CNc1ccccc1O)C(=O)O (centres undefined)	-16.5	-6.5	x	56.4*	2.3	-1.6
CO[C@@H]1CN(C)C(=O)c2ccc(NC(=O)C3CCOCC3)cc2OC[C@H](C)NC[C@@H]1C	-10.3	0.6	-0.1	4.4	x	x
COc1cc(-c2noc(C)c2/C=C/c2cccc([N+](=O)[O-])c2)cc(OC)c1OC	-13.6	7.3	5.8	-7.4	10.8	x
CC(=O)Nc1ccc2c(c1)n(C)c(=O)n2C	x	x	-7.2	x	3.7	x
CCOc1cc(C(=O)Nc2ccc(F)cc2)cc(Br)c1OC	x	x	x	x	-1.5	x

Screening data deposited in PubChem BioAssay by Broad Institute.
